The nature of experiment [1]: Wnt pathway potentiators raising nuclear beta-catenin – imaging, WNT3A-conditioned medium, mouse C2C12, NPC library, primary screen (AID 1117326; in the data active = nuclear beta-catenin stimulation mostly above about 4.2%, no sharp cut-off; inactive = mostly below about 10%; note: reference of the scale not given here). Particulars: stronger effect = higher value.
The nature of experiment [2]: stimulators of insulin release from INS-1E, primary screen, cell-based, 5 mM glucose, NPC library (AID 1117329;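 active = compound raises insulin release from rat beta cells at 5 mM glucose, no numeric limit stated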; note: reference of the scale not given here). Particulars: rat INS-1E insulin secretion, at 10 µM, stronger effect = higher value.
Experiment [3] is described as follows: growth inhibition of GSK3B-pretreated HCT116 cells – cell-based, CellTiter-Glo, 0.2 to 20 µM (AID 1117336;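 active = compounds lowering colon cancer cell viability after pretreatment blocking the GSK3B kinase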). Particulars: HCT116 viability after GSK3B inhibitor, at 20 µM, stronger effect = higher value. Background: In ATP-based viability assays light output follows the ATP content of the culture.
Experiment [4] can be described thus: inhibition of endothelial tube formation, primary screen, imaging, VEGF stimulated, CD31 staining, tube area, NPC library (AID 1117340). The note with it: VEGF-stimulated ADSC/ECFC co-culture, at 10 µM, stronger effect = higher value.
Experiment [5] is described as follows: GLP1 release stimulators, primary, NCI-H716, NPC library (AID 1117341;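 active = compound raises GLP1 secretion from the human gut endocrine cells, with no numeric limit stated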; note: reference of the scale not given here). Particulars: NCI-H716 cells, at 10 µM, stronger effect = higher value.
The nature of experiment [6]: HCT116 colon cancer cell growth inhibition, primary screen, CellTiter-Glo luminescence, NPC library (AID 1117342;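 active = compounds that lower survival of HCT116 colon cancer cells in the luminescence readout, no numeric limit stated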). The note with it: at 20 µM (top of the series).
Experiment [7] in a line: reduced SW480 viability measured with CellTiter-Glo, NPC library, primary (AID 1117343;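 active = compounds that lower viability of the colon cancer cells in the luminescence readout, with no numeric limit stated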). The note with it: CellTiter-Glo luminescence; at 20 µM (top of the series).
Experiment [8] in a line: NPC library primary testing for decreased DLD-1 cell viability via CellTiter-Glo (AID 1117346;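 active = compounds that lower survival of DLD-1 colon cancer cells in the luminescence readout, no cutoff given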). Particulars: DLD-1 viability, CellTiter-Glo luminescence; at 20 µM (top of the series).

The source made the active and inactive calls.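 Rule for the calls, unless noted: active = compound that reduces growth-factor-driven endothelial tube area in a mixed cell culture, no cutoff stated; inactive = the rest.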

On to `CNC(C)[C@@H](O)c1ccc(O)cc1` (some centres undefined), for which the nuclear beta-catenin stimulation is 0.7% (inactive) in experiment [1] (at 10 µM) and 1.3% in experiment [1] (stimulation, at 2 µM). The insulin secretion stimulation in experiment [2] was 4.8% (inactive). In addition, in experiment [3], the viability decrease is -4.1% (inactive). For the same compound, the tube area decrease in experiment [4] is -8.3% (inactive). Besides, in experiment [5], the GLP1 secretion stimulation was -5% (inactive). For the same compound, the inhibition of viability in experiment [6] is 3.4% (inactive). In addition, the viability decrease (inhibition) was 27.7% (inactive) in experiment [7] and 6% (inactive) in experiment [8].

As for `Cc1ccc([N+](=O)[O-])[c]2c1[O][Hg]2`, the nuclear beta-catenin stimulation was 20.9% (active) in experiment [1] (at 10 µM) and 66.9% in experiment [1] (stimulation, at 2 µM). Further, the insulin secretion stimulation in experiment [2] is 87.1% (active). In experiment [3], the viability decrease is 99.5% (active). Also, the tube area decrease in experiment [4] is 105% (active). Further, the GLP1 secretion stimulation in experiment [5] is 64.6% (active). In addition, the inhibition of viability in experiment [6] is 100% (active). For the same compound, the figures for the viability decrease (inhibition) in experiment [7] and in experiment [8] were 134% (active) and 103% (active), respectively.

As for `C[N+](C)(C)CCOC(=O)C(O)(c1ccccc1)c1ccccc1`, the nuclear beta-catenin stimulation in experiment [1] (at 10 µM) is -1.8% (inactive); in experiment [1] (stimulation, at 2 µM), -0.5%. The insulin secretion stimulation in experiment [2] was 1.1% (inactive). Besides, the viability decrease in experiment [3] is 98.1% (active). Moreover, the tube area decrease in experiment [4] was -29.2% (inactive). In experiment [5], the GLP1 secretion stimulation is -2.6% (inactive). Further, the inhibition of viability in experiment [6] is 96.5% (active). In addition, the results for the viability decrease (inhibition) in experiment [7] and in experiment [8] were 98.8% (active) and 102% (active), respectively.

Take `O=C(CCl)c1ccc(Cl)cc1Cl`: the nuclear beta-catenin stimulation was 3.3% (active) in experiment [1] (at 10 µM) and 45.6% in experiment [1] (stimulation, at 2 µM). In experiment [2], the insulin secretion stimulation was 4.4% (inactive). Further, the viability decrease in experiment [3] is 66.2% (active). In addition, the tube area decrease in experiment [4] was 104% (active). Besides, the GLP1 secretion stimulation in experiment [5] is -6.4% (inactive). Further, in experiment [6], the inhibition of viability was 88.3% (active). For the same compound, the viability decrease (inhibition) in experiment [7] is 91.8% (active); in experiment [8] it was 64.8% (active).

On to `O=C(N[C@H]1N=C(c2ccccc2F)c2cccc3c2N(CC3)C1=O)c1cc2ccccc2[nH]1`, for which the nuclear beta-catenin stimulation is 1.3% (inactive) in experiment [1] (at 10 µM) and 1.4% in experiment [1] (stimulation, at 2 µM). Moreover, the insulin secretion stimulation in experiment [2] is 3.5% (inactive). In experiment [3], the viability decrease is 44.4% (inactive). Also, in experiment [4], the tube area decrease was 8.5% (inactive). Also, the GLP1 secretion stimulation in experiment [5] was 1.8% (inactive). Further, the inhibition of viability in experiment [6] was 54.9% (active). Also, the viability decrease (inhibition) in experiment [7] is 56.9% (active); in experiment [8] it was 29.7% (inactive).

For the compound `C[C@]12CC[C@H]3[C@@H](CCC4=CC(=O)CC[C@@]43C)[C@@H]1CC[C@@H]2C(=O)O`, the nuclear beta-catenin stimulation in experiment [1] (at 10 µM) was 0.7% (inactive); in experiment [1] (stimulation, at 2 µM) it was 0.3%. Also, the insulin secretion stimulation in experiment [2] was 0.2% (inactive). Besides, in experiment [3], the viability decrease is 3.5% (inactive). Also, the tube area decrease in experiment [4] was 8.1% (inactive). In addition, in experiment [5], the GLP1 secretion stimulation was -3.2% (inactive). The inhibition of viability in experiment [6] is 5.9% (inactive). Further, the viability decrease (inhibition) in experiment [7] is -1.3% (inactive); in experiment [8] it was 2.4% (inactive).

As to `CC(C(O)c1ccccc1)N(C)C/C=C/c1ccccc1` (centres undefined), the nuclear beta-catenin stimulation in experiment [1] (at 10 µM) is 3.5% (inactive); in experiment [1] (stimulation, at 2 µM), 3.1%. Further, the insulin secretion stimulation in experiment [2] was 2.4% (inactive). Moreover, the viability decrease in experiment [3] was -101% (inactive). In experiment [4], the tube area decrease is 54.6% (active). In addition, the GLP1 secretion stimulation in experiment [5] was -3.2% (inactive). In addition, in experiment [6], the inhibition of viability was 60.9% (active). Also, the viability decrease (inhibition) is 29.4% (inactive) in experiment [7] and 7.9% (inactive) in experiment [8].

On to `CC(C)(C)NC[C@H](O)c1ccc(O)cc1Cl`, for which the nuclear beta-catenin stimulation in experiment [1] (at 10 µM) was 0.3% (inactive); in experiment [1] (stimulation, at 2 µM), -0.2%. In addition, the insulin secretion stimulation in experiment [2] was 7.2% (inactive). Besides, the viability decrease in experiment [3] was 13.2% (inactive). Further, the tube area decrease in experiment [4] is -4.4% (inactive). Further, the GLP1 secretion stimulation in experiment [5] was 5.5% (inactive). Further, in experiment [6], the inhibition of viability was 35.7% (inactive). Also, the viability decrease (inhibition) in experiment [7] is 37.1% (inactive); in experiment [8], 8.8% (inactive).

In the case of `CC(C)NCC(O)c1ccc([N+](=O)[O-])cc1` (centres undefined), the nuclear beta-catenin stimulation in experiment [1] (at 10 µM) is -2.4% (inactive); in experiment [1] (stimulation, at 2 µM) it was -1%. Further, the insulin secretion stimulation in experiment [2] was 5.1% (inactive). In addition, the viability decrease in experiment [3] was -1% (inactive). In experiment [4], the tube area decrease is 15% (inactive). Besides, the GLP1 secretion stimulation in experiment [5] was -0.9% (inactive). Besides, in experiment [6], the inhibition of viability was 17.5% (inactive). Further, the viability decrease (inhibition) was 33.9% (active) in experiment [7] and 1.9% (inactive) in experiment [8].

Regarding `CC(C)NC(C)C`, the nuclear beta-catenin stimulation in experiment [1] (at 10 µM) was 14.9% (inactive); in experiment [1] (stimulation, at 2 µM), 5.2%. For the same compound, the insulin secretion stimulation in experiment [2] was 4.3% (inactive). Also, the viability decrease in experiment [3] was -0.3% (inactive). In experiment [4], the tube area decrease is -6.3% (inactive). The GLP1 secretion stimulation in experiment [5] was -0.1% (inactive). Further, the inhibition of viability in experiment [6] is 1.1% (inactive). In addition, the viability decrease (inhibition) was 2.1% (inactive) in experiment [7] and 0.4% (inactive) in experiment [8].

As for `CCOC(=O)C(c1c(O)c2ccccc2oc1=O)c1c(O)c2ccccc2oc1=O`, the nuclear beta-catenin stimulation in experiment [1] (at 10 µM) was -0.3% (inactive); in experiment [1] (stimulation, at 2 µM), -0.6%. In addition, in experiment [2], the insulin secretion stimulation is -0.8% (inactive). Besides, the viability decrease in experiment [3] was 13% (inactive). In addition, the tube area decrease in experiment [4] is -8.4% (inactive). In addition, the GLP1 secretion stimulation in experiment [5] is -0.8% (inactive). The inhibition of viability in experiment [6] is 5.5% (inactive). Moreover, the viability decrease (inhibition) is -18.7% (inactive) in experiment [7] and 3.4% (inactive) in experiment [8].

On to `CC(C)=C[C@@H]1[C@@H](C(=O)OCc2coc(Cc3ccccc3)c2)C1(C)C`, for which the nuclear beta-catenin stimulation in experiment [1] (at 10 µM) was 0.3% (inactive); in experiment [1] (stimulation, at 2 µM), 0.4%. For the same compound, in experiment [2], the insulin secretion stimulation is -3.4% (inactive). For the same compound, the viability decrease in experiment [3] was 14.7% (inactive). Moreover, the tube area decrease in experiment [4] was 12.6% (inactive). Moreover, the GLP1 secretion stimulation in experiment [5] was -0.4% (inactive). Besides, the inhibition of viability in experiment [6] was 12.9% (inactive). Moreover, the viability decrease (inhibition) in experiment [7] is 87.8% (active); in experiment [8], 23.4% (inactive).

With `CNC(C)Cc1ccccc1OC` (centres undefined), the nuclear beta-catenin stimulation in experiment [1] (at 10 µM) is -0.4% (inactive); in experiment [1] (stimulation, at 2 µM) it was 1.2%. The insulin secretion stimulation in experiment [2] was 7.2% (inactive). The viability decrease in experiment [3] is -1.3% (inactive). Moreover, the tube area decrease in experiment [4] is -13.1% (inactive). Besides, in experiment [5], the GLP1 secretion stimulation is 0.2% (inactive). The inhibition of viability in experiment [6] is 9.4% (inactive). Further, the viability decrease (inhibition) in experiment [7] is 41.8% (inactive); in experiment [8], 43.1% (inactive).

As to `O=C1OC(CCN2CCCCC2)OC1(c1ccccc1)c1ccccc1` (centres undefined), the nuclear beta-catenin stimulation was 15% (inactive) in experiment [1] (at 10 µM) and 0.5% in experiment [1] (stimulation, at 2 µM). The insulin secretion stimulation in experiment [2] was 5.9% (inactive). Further, the viability decrease in experiment [3] was 0.7% (inactive). For the same compound, in experiment [4], the tube area decrease was 6% (inactive). Further, the GLP1 secretion stimulation in experiment [5] is 4.4% (inactive). Moreover, the inhibition of viability in experiment [6] is 1.1% (inactive). For the same compound, the results for the viability decrease (inhibition) in experiment [7] and in experiment [8] were 15% (inactive) and 92.8% (active), respectively.

Take `CCN(CC)C(=O)N[C@@H]1C=C2c3cccc4[nH]cc(c34)C[C@@H]2N(C)C1`: the nuclear beta-catenin stimulation in experiment [1] (at 10 µM) is 0.6% (inactive); in experiment [1] (stimulation, at 2 µM), -0.6%. For the same compound, the insulin secretion stimulation in experiment [2] is 2.6% (inactive). Moreover, the viability decrease in experiment [3] was 8.2% (inactive). For the same compound, the tube area decrease in experiment [4] was -8.2% (inactive). Besides, the GLP1 secretion stimulation in experiment [5] was -1% (inactive). Also, in experiment [6], the inhibition of viability is 12.2% (inactive). In addition, the viability decrease (inhibition) in experiment [7] was -11.8% (inactive); in experiment [8] it was -5.3% (inactive).

Take `CNC(=O)NC(O)C(Cl)(Cl)Cl` (centres undefined): the nuclear beta-catenin stimulation in experiment [1] (at 10 µM) was -0.4% (inactive); in experiment [1] (stimulation, at 2 µM), -0.2%. The insulin secretion stimulation in experiment [2] is -1% (inactive). The viability decrease in experiment [3] is -2.1% (inactive). The tube area decrease in experiment [4] is -28.9% (inactive). In addition, in experiment [5], the GLP1 secretion stimulation is 3.1% (inactive). In addition, the inhibition of viability in experiment [6] was -4.4% (inactive). The viability decrease (inhibition) in experiment [7] was 19.7% (inactive); in experiment [8] it was -1.55% (inactive).

The values above are taken from PubChem BioAssay.
